Results reported in ChEMBL document CHEMBL3988442, “University of Dundee, Small-Polar-MMV Screening Library” (2021).

Molecular target: Shiga toxin 2 (Escherichia coli O157:H7) (UniProt P09385+P09386)
Assay: E. coli 0.157:H7 Shiga Toxin SOP - stx2 screening assay
Type: functional
Parameters: scale not given: direction of the effect not stated beside the values
Conditions: 30 µM

SMILES | Percent Effect
O=C(COc1cccc(Br)c1)N1CCOCC1c1ncon1 (stereo not given) | 9.16%
COCC(=O)N1CCC2(CCN(Cc3ccccn3)CC2)CC1 | -8.31%
Cc1ccc(NC(=O)NCCCc2n[nH]c(N)c2C#N)cc1 | -18.4%
CC(O)CN1CCN(Cc2nnc(C3CC3)o2)CC1 (stereo not given) | -17.9%
c1ccc2sc(CN3CCOC(Cn4cncn4)C3)nc2c1 (stereo not given) | 14%
CCc1cc(C(F)(F)F)c2c(C)nn(CC(=O)O)c2n1 | 14.6%
c1ccc(CN2CCc3nnc(CN4CCCCC4)n3CC2)nc1 | 1.8%
CCn1cc(NC(=O)C2CCN(Cc3ccccc3C#N)CC2)cn1 | -53.9%
CN(Cc1ccc(F)cc1)CC1(O)CCCN(CC(C)(C)C)C1=O (stereo not given) | 28.1%
Cc1cnn(CC2CCCN2CCc2nc3ccccc3c(=O)[nH]2)c1 (stereo not given) | 2.14%
CC1(C)Cc2ccccc2-c2nc(NCCO)[nH]c(=O)c21 | 0.00332%
O=C(NCC(F)F)N1CCC(n2ccc(C(F)(F)F)n2)CC1 | -7.64%
Cc1noc(C)c1CN(C)C(=O)NC1CCN(C2CC2)CC1 | -7.45%
O=C(c1cscn1)N1C[C@@H]2C[C@@H](c3nnc(C4CC4)o3)O[C@@H]2C1 | -37.8%
O=C(NCC1CCOC1)c1csc(-c2cccc(Cl)c2)n1 (stereo not given) | 5.81%
Cc1ccc(-c2nc(CN3CCn4c(nnc4C4CC4)C3)co2)cc1 | 10.1%
CCCNC(=O)Cn1nc(C(C)C)c2cnn(C(C)(C)C)c2c1=O | 8.81%
Cn1cnnc1C1CCCN(C(=O)NCc2cc[nH]n2)C1 (stereo not given) | 12.3%
O=C(c1cccnc1)N1C[C@@H]2CC[C@H](C1)N(Cc1cccc(Cl)c1F)C2 | -10.5%
Cc1ccccc1N1CC2(CCN(S(=O)(=O)C3CC3)C2)CC1=O (stereo not given) | -4%

SMILES | Percent Effect
O=C(c1cccnc1O)N(Cc1ccsc1)CC1CCCO1 (stereo not given) | -27.4%
COc1ccc2nnc(CCCC(=O)NCc3cccn3C)n2n1 | -44.7%
CC(C)c1ncncc1C(=O)NCCN1CCCS1(=O)=O | 6.66%
CC(C)COC(C)C(=O)NCc1cc(F)cc(F)c1 (stereo not given) | 27.6%
Cn1cnnc1C1CCN(c2cncc(-n3cccn3)n2)CC1 | -33.6%
COc1ccc(NC(=O)NCC(O)c2ccc(F)cc2F)c(OC)c1 (stereo not given) | -4.16%
Cn1cc(C2CCCN2C(=O)CCCOc2ccc(F)cc2F)cn1 (stereo not given) | 13.7%
O=C(CC1CCCC1)N1CCCC(c2n[nH]c3nccnc23)C1 (stereo not given) | 19.5%
Cc1ncsc1CN1C[C@@H]2COC[C@]2(C(=O)NCC2CC2)C1 | -13.5%
COCCNC(=O)c1sc(Nc2ccc(Cl)cn2)nc1C | -31.4%
CSc1ccsc1C(=O)N1CCN(CC(C)(C)O)CC1 | -13.5%
CCO[C@@H]1CCN(C(=O)c2ccc[nH]2)[C@@H]1Cc1cnn(C)c1 | 5.04%
Cc1noc(C(C)C)c1C(=O)NCc1cc(F)cc(F)c1 | 14.2%
Cc1cc(C)n(-c2cncc(NCCNC(=O)CC3CCCC3)n2)n1 | -15.9%
CN1CCN(C(=O)NC2CC2)Cc2cccnc21 | -32.5%
O=C(NCCCN1CCc2ccccc2C1)c1cccnc1O | -68.5%
Cc1nc(C2CCCN2CC(=O)N(Cc2ccsc2)C2CC2)no1 (stereo not given) | 0.717%
CC1=NN(c2ccc(C(=O)N3CCCC(n4ccnc4)C3)cc2)CC1 (stereo not given) | -30.6%
Cn1c(CNc2c(F)cccc2-n2cccn2)cc(=O)n(C)c1=O | 0.236%
O=C(NCc1nnc2ccccn12)N1CCc2sccc2C1 | 1.75%
